From PubChem BioAssay AID488890 (Southern Research Specialized Biocontainment Screening …, 2010) come the findings set out here.

In all, about 320,000 compounds went through this assay and about 1,300 (0.41%) were called active. Another 3% or so got no clear call; they are omitted. How the calls were made is not given here. The list is a sample of the results. Results with a measured potency or affinity are listed apart.

The assay is described as follows: growth inhibition of non-replicating M. tuberculosis (AID 488890).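 Further: plate controls were DMSO cells for no effect and high antibiotic wells for full effect.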 To be noted: Mycobacterium tuberculosis non-replicating, at 25 µM, stronger effect = higher value.
For `CCC(CO)N=CC1=C(O)C(C(=O)c2ccccc2)CCC1=O` (stereo not drawn), the inhibition – broadly, the change of the read-out against control, counted positive when it falls – is 4.93%.

For `CC(=O)Nc1ccc(NC(=O)CSc2nnc(-c3cc4ccccc4o3)n2C)cc1`, the inhibition was -4.95%. With `COc1cccc2nc3cc(C)c(C)cc3nc12` the figure was 39.2%; with `COc1cc(C(=O)O)c2ccccc2n1`, -12.4%; with `CC(CNC(=O)CN1C(=O)C(=O)N(C2CCCC2)C1=O)c1ccccc1` (stereo not drawn), 21.6%.

Take `O=C(O)C1=NN(c2ccccc2)C(=O)CC1`: the inhibition came to 1.61%. Turning to `CCOc1cc(CNCCO)cc(Br)c1OCc1ccccc1`, the inhibition worked out at 75.9%. With `COc1cc(CNCCO)cc(Br)c1OCc1ccccc1Cl` the figure was 79%; with `CCOc1cc(CNCCO)cc(Br)c1OCc1cccs1`, 73.5%. In the case of `COc1cc(CNCCO)cc(Br)c1OCc1ccccc1`, the inhibition is 28.5%.

On to `COCCNC(=O)COc1coc(CN2CCN(Cc3ccccc3)CC2)cc1=O`, for which the inhibition was 0.19%. As for `CCOc1ccc2oc(C(=O)NNC(=O)c3csc(N4CCOCC4)n3)c(C)c2c1`, the figure is 75.8%. With `Cc1cccc(C(=O)NNC(=O)c2csc(N3CCOCC3)n2)c1C` the figure was -2.47%; with `CCN(N=Nc1cccc([N+](=O)[O-])c1)c1cccc([N+](=O)[O-])c1`, -3.89%; with `CC1(C)CC(=O)C(N=Nc2cccc([N+](=O)[O-])c2)=C(O)C1`, -5.61%. As to `COCC(C)n1c(SCC(=O)N2CCOCC2)nc2ccccc2c1=O` (stereo not drawn), the inhibition came to 3.46%. As for `CCC(C)[C@H](NC(=O)[C@@H]1CSC2c3ccccc3C(=O)N21)C(=O)N1CCCCC1` (stereo partly drawn), the figure is 12.4%; as for `OCC#CCSc1nnc(-c2ccncc2)o1`, 23.9%; as for `Oc1ccc(-c2nnc(SCc3ccccc3)o2)cc1`, 77.5%. With `CCSc1nnc(-c2ccncc2)o1` the figure was 0.24%; with `COc1ccc(-c2nnc(SCC#CCO)o2)cc1OC`, 45.7%. With `O=C(O)c1ccc(-c2nnc(-c3ccc([N+](=O)[O-])cc3)o2)cc1` the figure was -2.79%; with `O=C(CSc1nnc(-c2ccncc2)o1)c1cccc([N+](=O)[O-])c1`, 70.5%; with `O=C(CSc1nnc(-c2ccc(O)cc2)o1)Nc1ccccc1`, 63.5%.

Consider `Cc1ccc(C(=O)CSc2nnc(-c3ccccc3)o2)cc1`, for which the inhibition was found to be 64.9%.

Regarding `CCOCCCNC(=O)c1cc2c(s1)-c1ccccc1SC2`, the inhibition is 9.76%. As for `CC(=O)Nc1nccc(-c2cc(-c3ccccc3)no2)n1`, the inhibition was 2.66%.

For the molecule `COc1ccccc1N(CC(O)Cn1c2ccccc2c2ccccc21)S(=O)(=O)c1ccccc1` (stereo not drawn), the inhibition was found to be 31.5%. As for `Cc1ccccc1C(=O)NNC(=O)c1ccc2nc[nH]c2c1`, the figure is 8.7%. With `COc1ccc(S(=O)(=O)Nc2cccc3c2O[C@H](CN(C)S(=O)(=O)c2ccc(Cl)cc2)[C@H](C)CN([C@H](C)CO)C3=O)cc1` the figure was 51.4%; with `O=c1c2ccccc2ncn1-c1ccc(Cl)c(Cl)c1`, 1.67%. With `COc1cc(Cl)cc(C=O)c1OCC(=O)O` the figure was 8.45%. For the molecule `COc1ccc(CCNC(=O)C2CCCN2C(=O)Nc2ccc(Cl)cc2)cc1OC` (stereo not drawn), the inhibition stood at 20.8%. Consider `Cc1ccc(CSc2nnc(-c3cccc4ccccc34)o2)cc1`, for which the inhibition amounted to 14.4%. As for `C=CCSc1nnc(-c2cccc3ccccc23)o1`, the figure is 5.5%; as for `Cc1ccccc1-c1nnc(SCC#N)o1`, 15.7%; as for `C#CCSc1nnc(-c2sc3ccccc3c2Cl)o1`, 71.8%. As for `C#CCSc1n[nH]c(=O)n1-c1cccc(C(F)(F)F)c1`, the figure is 3.27%; as for `O=C(N/N=C/c1c(O)n(-c2ccc(Cl)cn2)c(=O)c2ccccc12)C1CC1`, 6.8%.

As for `O=C(CCNc1n[nH]c(=O)[nH]c1=O)N/N=C\c1cccc(OCc2ccccc2)c1`, the inhibition turned out to be 10.7%.

With `Cc1ccccc1NC(=O)c1ccc(Cn2cc([N+](=O)[O-])cn2)o1`, the inhibition came to 46.5%.

With `Cc1cc(NC(=O)c2ccc(Cn3cc([N+](=O)[O-])cn3)o2)no1`, the inhibition is 14.1%. On to `COc1cccc(NC(=O)c2ccccc2)c1`, for which the inhibition was 4.57%. As for `COc1ccc(NC(=O)c2ccc(C(=O)c3ccccc3)o2)cc1`, the figure is -11.3%.

On to `COc1cccc(NC(=O)CNC(=O)c2ccc([N+](=O)[O-])cc2)c1`, for which the inhibition was found to be 12.4%. As for `COc1cccc(NC(=O)CC(=O)c2ccc([N+](=O)[O-])cc2)c1`, the figure is 47%; as for `CC(=O)Nc1ccc(NC(=O)c2ccc(-c3ccc([N+](=O)[O-])cc3)o2)cc1`, 28.3%. With `COc1ccc(CCNC(=O)c2ccc(-c3ccc([N+](=O)[O-])cc3)o2)cc1OC` the figure was 60.1%. Consider `CSc1nc2n(n1)C(C)C1=C(CCCC1=O)N2` (stereo not drawn), for which the inhibition is -15.3%. With `CC(=O)Nc1ccc(NC(=O)c2ccc(S(=O)(=O)N(C)c3ccccc3)cc2)cc1` the figure was -4.01%; with `COc1ccc(C(=O)OCc2c(-c3ccccc3)ncc3ccccc23)cc1`, 14.9%.

As to `Cc1cccc(C(=O)NCCC(=O)Nc2ccc(C#N)cc2)c1`, the inhibition was -25.3%. `Cc1cccc2nc(CSc3ccccc3C(=O)O)cn12`: the inhibition is 24.4%. With `Cc1cc(C)cc(NC(=O)C2CCCN(c3ncccn3)C2)c1` (stereo not drawn) the figure was 0.57%; with `c1cc(-c2cc3cc4c(cc3cn2)OCO4)cs1`, 53.8%; with `O=S(=O)(c1cc(Cl)ccc1Cl)N1CCN(c2ccccn2)CC1`, 6.68%.

For `O=S(=O)(CCN1CCN(c2ccccn2)CC1)c1ccc(F)cc1`, the inhibition is 3.07%. As for `CC(=O)Cn1c2ccccc2n2nc(CCC(=O)O)c(=O)nc12`, the figure is -25.9%; as for `O=C(OCC(=O)N1CCCC1)c1ccccc1O`, 71.7%; as for `O=C(COc1ccc(Cl)cc1)OCC(=O)N1CCCCCC1`, 70.8%.

`CC1CCN(C(=O)COC(=O)c2cc3ccccc3oc2=O)CC1`: the inhibition came to 11.8%. As for `NC(=O)C1CCN(C(=O)COc2ccc(Nc3ccccc3)cc2)CC1`, the figure is 24.7%; as for `O=C(OCC(=O)N1CCN(C(=O)COC(=O)c2ccc(O)cc2O)CC1)c1ccc(O)cc1O`, -2.13%; as for `Cc1cccc(C(=O)OCC(=O)N2CCCCCC2)c1`, 12%. As for `O=C(c1cc2ccccc2cc1O)N1CCCC1`, the figure is 5.6%; as for `CC1CCN(C(=O)c2cc3ccccc3cc2O)CC1`, 62%; as for `O=[N+]([O-])c1cccc(-c2csc(N/N=C/c3cccc(O)c3)n2)c1`, 4.67%. In the case of `COc1ccc(C(OC(=O)c2ccco2)C(=O)NC2CCCC2)cc1` (stereo not drawn), the inhibition was -11.4%. As for `CCc1ccc(C(=O)NCc2cnn(C)c2)s1`, the figure is 6.54%; as for `Cc1ccc(SCC(=O)O/N=C(\N)c2cccnc2)cc1`, 67.7%; as for `O=C(/C=C/Nc1ccc(Oc2ccccc2Cl)cc1)c1ccco1`, 61.8%. With `Cc1cccc(-n2ccnc2SCC(=O)Nc2nccs2)c1` the figure was 15.5%.

`O=C(NCc1nc2ccccc2[nH]1)c1ccc([N+](=O)[O-])cc1`: the inhibition came out at 4.71%.

As to `O=C(Cc1nc2ccccc2[nH]1)c1ccc([N+](=O)[O-])cc1`, the inhibition came out at 6.15%. On to `Cc1cc(C(=O)CN2C(=O)C(=O)N(Cc3ccco3)C2=O)c(C)n1CCc1ccccc1`, for which the inhibition was determined as 54.3%. As to `Cc1cccc(NC(=O)COc2ccc3oc4c(c3c2)CCCC4)n1`, the inhibition worked out at 75.9%. As for `Cc1ccnc(NC(=O)COc2ccc3oc4c(c3c2)CCCC4)c1`, the inhibition came to 76.9%.

`COc1ccc(CNC(=O)Nc2ccc([N+](=O)[O-])cc2)cc1`: the inhibition was -6.85%. As for `O=C(NCCCn1ccnc1)c1ccc(Cl)c(S(=O)(=O)N2CCOCC2)c1`, the figure is 2.9%; as for `C/C(CC(=O)Nc1cccnc1)=N\NC(=O)C(=O)Nc1cccc(C)c1`, 6.84%. As for `CCOCCn1ccc2c(OCC(=O)Nc3ccccc3F)cccc2c1=O`, the figure is 4.93%; as for `COc1cccc(OCCNC(=O)c2ccc(C)cc2)c1`, 37.6%. As for `COc1cccc(OCCNC(=O)c2cccc(OC)c2)c1`, the figure is 7.64%. Take `Cc1ccc(OCCNC(=O)c2cccc(C)c2)cc1`: the inhibition came out at 49.8%. With `O=C(NCCOc1ccccc1)c1cc(C(=O)NCCOc2ccccc2)cc([N+](=O)[O-])c1` the figure was -6.28%. As for `CCCN(C(=O)c1ccco1)c1nnc(-c2ccccc2C)s1`, the inhibition is 72.7%.

For the molecule `COc1cc(C(=O)N[C@H](C(=O)NC2CCCCCC2)C(C)C)cc(OC)c1OC`, the inhibition turned out to be 2.31%. As for `O=C(COC(=O)c1cc(Br)ccc1O)Nc1ccc2c(c1)OCCO2`, the figure is 76.5%; as for `O=C(COC(=O)c1cc(Cl)ccc1O)Nc1ccc2c(c1)OCCO2`, 71.7%.

Regarding `O=C(COC(=O)c1cccnc1Cl)c1ccc2c(c1)OCCO2`, the inhibition was 5.13%. On to `Cc1ccc(C(=O)OCC(=O)Nc2ccc3c(c2)OCO3)c(O)c1`, for which the inhibition is -15.4%. Regarding `CC1=C(C(=O)OCc2ccccc2)C(c2ccc([N+](=O)[O-])cc2)NC(=O)N1` (stereo not drawn), the inhibition was 8.66%. With `Cc1ccc(-n2cc3c(=O)n(C)c(=O)n(C)c3c2)cc1C` the figure was 13.7%; with `COc1cc2[nH]c(=S)nc(NCc3cccs3)c2cc1OC`, -37%. As for `COC(=O)c1ccc(NC(=O)NS(=O)(=O)c2ccc(C)cc2)cc1`, the figure is 16.8%.

Regarding `CCOC(=O)CC(=O)Nc1ccc(C)cc1`, the inhibition came to 60.5%.

Turning to `CCOC(=O)c1ccc(S(=O)(=O)NNS(=O)(=O)c2ccc(C)cc2)cc1`, the inhibition amounted to 3.23%.

For `CCOC(=O)c1ccc(NC(=O)CCC(=O)OC)cc1`, the inhibition was determined as 3.53%. With `COC(=O)C(C)NC(=O)c1ccc(C(C)(C)C)cc1` (stereo not drawn) the figure was -13.9%.

With `Cc1oc(-c2ccccc2F)nc1CS(=O)(=O)CC(=O)NCCCc1ccccc1`, the inhibition was -19.5%. With `Cc1ccc(C(C)NC(=O)c2ccco2)cc1` (stereo not drawn) the figure was 71.4%.

Regarding `CCC(=O)C1CCCN(C(=O)CCc2nnc(-c3ccc4c(c3)OCO4)o2)C1` (stereo not drawn), the inhibition was -3.37%. As for `O=C(O)c1ccccc1N=N/C(=N/Nc1cc(S(=O)(=O)O)ccc1O)c1ccccc1`, the figure is -12.5%; as for `Oc1ccccc1N=N/C(=N/Nc1ccccc1O)c1ccccc1`, 22.9%; as for `CC(=O)OC(C(=O)NC1CCCCC1)c1ccncc1` (stereo not drawn), -2.68%. For the molecule `CSC1=NSC2=NC(=O)/C(=C/c3coc4ccccc4c3=O)C(=N)N12`, the inhibition is -10.1%. Regarding `CSC1=NSC2=NC(=O)/C(=C\c3coc4ccccc4c3=O)C(=N)N12`, the inhibition is -4.28%. As for `CCOc1ccc(Nc2ccc(N3C(=O)CCC3=O)cc2[N+](=O)[O-])cc1`, the inhibition is 7.14%.

Regarding `Cc1sc(NC(=O)c2cccc(N3C(=O)CCC3=O)c2)nc1-c1ccccc1`, the inhibition was -5.52%.

As to `CCN(CC)S(=O)(=O)c1cccc(-c2nnc(SCC(=O)NC)n2N)c1`, the inhibition is -7.59%. With `COc1ccc(NC(=O)CCC(=O)c2cccs2)c(OC)c1` the figure was -6.26%. `Cc1ccc(NC(=O)COC(=O)CCC(=O)c2cccs2)cc1`: the inhibition came to 69%. With `Cc1ccc(NC(=O)CCC(=O)c2cccs2)cc1` the figure was 8.3%; with `COc1ccc(NC(=O)CCC(=O)c2cccs2)cc1Cl`, 1.43%. In the case of `Cc1ccc(NC(=O)COC(=O)CCC(=O)c2cccs2)cc1C`, the inhibition is 59.8%. As for `COc1cc(NC(=O)C/C(C)=N/NC(=O)c2cccc(O)c2)c(OC)cc1Cl`, the figure is 45.4%.

As for `Cc1ccc(N/C=C/C(=O)c2cccs2)cc1C`, the inhibition is 35.6%.

With `COc1cc(NC(=O)C/C(C)=N/NC(=O)c2ccccn2)c(OC)cc1Cl`, the inhibition was determined as 69.5%.
